# Assay outcomes as filed in PubChem.
# PostGolgi ctrl: inhibits growth of the yeast control strain | efflux-deficient yeast background strain, growth absorbance A615, 16 h | inhibition, % at 10 µM | hit rate 5% among 98,000 | AID 738
# CYP2C19 inhib: human CYP2C19 inhibition; inhibition, % at 5 µM; hit rate 21% among 96,000; AID 778; CYP2C19 Supersomes, luciferin-H EGE luminescence, 30 min; P33261;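 active = CYP2C19 inhibition above a set limit at 5 µM in the primary screen, cut at about 50% in these data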;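 also: plate controls were negative control wells for no effect and 2.5 mM tranylcypromine positive control for full effect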
# Target sequence (P33261 whole entry, looked up): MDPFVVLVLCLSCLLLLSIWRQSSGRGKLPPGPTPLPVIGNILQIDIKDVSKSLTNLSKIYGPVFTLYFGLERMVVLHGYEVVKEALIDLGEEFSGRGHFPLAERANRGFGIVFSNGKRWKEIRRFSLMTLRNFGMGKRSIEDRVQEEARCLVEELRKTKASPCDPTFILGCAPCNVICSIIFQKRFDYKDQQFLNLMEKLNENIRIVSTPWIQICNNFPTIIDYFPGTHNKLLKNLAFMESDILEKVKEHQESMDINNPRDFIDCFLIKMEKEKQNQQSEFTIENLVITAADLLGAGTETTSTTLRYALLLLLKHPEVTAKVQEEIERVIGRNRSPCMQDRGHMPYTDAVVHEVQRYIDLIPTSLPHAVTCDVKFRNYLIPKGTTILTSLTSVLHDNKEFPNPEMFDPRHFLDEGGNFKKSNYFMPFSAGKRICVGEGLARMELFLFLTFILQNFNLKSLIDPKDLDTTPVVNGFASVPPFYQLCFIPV
# CYP2C9 inh: inhibitors of human CYP2C9 | P11712 | CYP2C9 Supersomes, luciferin-H conversion, luminescence | inhibition, % at 5 µM | hit rate 20% among 96,000;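 active = blocking of liver enzyme CYP2C9 beyond about 50% at 5 µM, limit read from the data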
# PostGolgi yeast: growth inhibition of a yeast mutant, post-Golgi transport screen. hit rate 0.9% among 98,000. post-Golgi transport phenotypic cell assay. inhibition, % at 10 µM;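 also: yeast cells grown in 1536-well plates; yeast grown about 18 h at 30C before absorbance read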
# CYP2C19 activ: increases human CYP2C19 enzyme activity. recombinant CYP2C19, luciferin-H EGE luminescence; stronger effect = higher value; 0 = fully inhibited enzyme, 1 = untreated enzyme. 96,000 tested, under 10 active. P33261. activation factor at 5 µM. AID 1025;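 active = activation factor of at least 2 at 5 µM in the primary screen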;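 also: 0 = wells with 2.5 mM tranylcypromine and 1 = vehicle-only wells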
# CYP2C9 act: activators of human CYP2C9; recombinant CYP2C9, luciferin-H conversion, luminescence; stronger effect = higher value; factor 1 = untreated enzyme, 0 = blocked; activation factor at 5 µM; hit rate 1.4% among 96,000; P11712;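 active = activation factor of 2 or more for CYP2C9 at a 5 µM dose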;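 also: 0 = sulfaphenazole-blocked wells and 1 = vehicle-only wells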
# Starred values were filed as active, the others as inactive; . = no result shown. Sampled rows, rich in hits. Any-hit rate of the full collection: about 32%. Rule as the data show it, unless noted: active = inhibition above about 30%; inactive = the rest.
SMILES,PostGolgi ctrl,CYP2C19 inhib,CYP2C9 inh,PostGolgi yeast,CYP2C19 activ,CYP2C9 act
O=C(c1ccc(CS(=O)(=O)c2ccccc2)o1)N1CCOCC1,-5,18,23,-4,0.8,0.8
O=C(CSc1nnc(-c2ccncc2)n1Cc1ccccc1)NCCc1ccccc1,-3,71*,63*,0,0.3,0.4
N#Cc1c(NC(=O)CSc2nnc(-c3ccccc3O)n2-c2ccccc2)sc2c1CCCC2,40*,74*,67*,24,0.3,0.3
Cc1noc(C)c1COC(=O)COc1cccc2c1OC(C)(C)C2,-6,77*,68*,0,0.2,0.3
Cc1ccc(S(=O)(=O)N(C)CC(=O)Nc2cccc3c2CCCC3)cc1,3,44,-4,0,0.6,1
COC(=O)c1coc(-c2ccc(C)cc2)c1C(=O)OC,13,79*,59*,10,0.2,0.4
CCCC1COC(Cn2cncn2)(c2ccc(C)cc2)O1 (stereo not given),93*,58*,49,101*,0.4,0.5
CC1CCN(CCNC(=O)CN(C)S(=O)(=O)c2cccc3nsnc23)CC1,3,-12,-5,5,1.1,1
CCOC(=O)c1ccc2c(c1)N(Cc1ccccc1C)C(=O)c1ccccc1S2=O (stereo not given),31*,.,.,2,.,.
CCn1c(SCc2nc3ccccc3s2)nnc1-c1ccccc1,6,99*,20,-1,0,0.8
COc1cc(C(=O)N2CCN(S(=O)(=O)c3ccc(F)cc3)CC2)cc(OC)c1OC,-4,43,15,2,0.6,0.8
O=c1c2ccccc2nc(SCc2cn3ccsc3n2)n1-c1ccccc1,14,84*,94*,0,0.2,0.1
Brc1ccccc1-c1nnc2sc(-c3ccc4c(c3)OCCO4)nn12,60*,74*,96*,3,0.3,0
CC1CCN(C(=O)CSCC(=O)Nc2nc(-c3cccs3)cs2)CC1,65*,.,.,-1,.,.
Cn1c(-c2cccc(OCc3ccccc3)c2)nc2c1c(=O)[nH]c(=O)n2Cc1ccccc1,0,5,54*,0,1,0.5
OC1C[N+]2(CCCCC2)C1,-4,-10,-4,-54,1.1,1
CC1CCC2(CC1)NC(=O)c1ccccc1O2 (stereo not given),13,93*,22,16,0.1,0.8
CC(=O)c1c(C)[nH]c(C(=O)N2CCc3ccccc32)c1C,21,69*,69*,-2,0.3,0.3
O=C(NCCc1ccccc1)c1cccnc1N1CCCCCC1,8,72*,61*,2,0.3,0.4
O=C(CCc1nc2ccccc2[nH]1)Nc1ccccc1,4,62*,33,-5,0.4,0.7
Cc1nc(C)n(C(C)CC(=O)O)n1 (stereo not given),3,.,.,1,.,.
O=C(NCC1CCCO1)c1ccc(CS(=O)(=O)c2ccc(Cl)cc2)o1 (stereo not given),1,14,25,21,0.9,0.8
COC(=O)Cn1ncc2c3ccccc3n(C)c2c1=O,2,-4,7,-2,1,0.9
O=C(Nc1nc(-c2cc(Cl)sc2Cl)cs1)c1ccc(Br)s1,-8,-4,-2,-10,1,1
COc1nc(-c2ccccc2)cc(C(F)(F)F)n1,28,-3,19,12,1,0.8
SMILES,PostGolgi ctrl,CYP2C19 inhib,CYP2C9 inh,PostGolgi yeast,CYP2C19 activ,CYP2C9 act
CCOC(=O)c1c(NC(=O)c2cccs2)sc(C(=O)N(C)C)c1C,7,58*,77*,3,0.4,0.2
CC(=O)N1CCN(S(=O)(=O)c2ccc(S(=O)(=O)NCC(C)C)cc2)CC1,-1,-14,-9,-8,1.1,1.1
CCC(CC)C(=O)Nc1cccc(C(=O)Nc2ccc3c(c2)OCO3)c1,-5,84*,88*,-4,0.2,0.1
CC(C)(C)c1cc(C(C)(C)C)cc(S(=O)(=O)CCc2ccccn2)c1,18,17,22,9,0.8,0.8
COc1cc(/C=C2/C(=N)N3C=CSC3=NC2=O)ccc1OCCCOc1ccccc1C,2,8,76*,-6,0.9,0.2
COc1ccccc1N1CCN(C(=O)CSc2nnc(NC(=O)C3CCC3)s2)CC1,9,51*,82*,3,0.5,0.2
